Out of some 320,000 compounds screened, about 2,100 (0.66%) were called active. Roughly 53% stayed inconclusive and do not appear here. The call rests on the fitted dose curve; in most records, active means well fitted inhibition curve with a large enough effect in the signal ratio, with a control signal flat (not every such curve was filed as active); inconclusive means small, poorly fitted or top-dose-only effect, or effect the other way, or a change in a side signal; inactive means flat fitted curve, though single readings scatter; the % refers to the signal ratio. What follows is part of a selection rich in actives, with near analogues and random picks from the rest.
Assay: qHTS Assay for Lipid Storage Modulators in Drosophila S3 Cells;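 on cell number change: cells counted by Cell Tracker Red CMTPX staining in the red channel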; on lipid storage change, negative = inhibition: on the % scale 0 is the no-effect control and ±100 the full control effect
Conditions: BODIPY lipid droplet fluorescence, 18-24 h, cells fed with added oleic acid; cell number change: measured here: cell count max response; series mostly up to 46.1 µM
Outline: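 Drosophila S3 cells got compounds at several concentrations plus oleic acid (400 uM solution). Laser-scanning cytometry with 488 nm excitation read lipid droplets at 500-530 nm and cells at 575-640 nm. Percent activity was relative to 20 uM Triacsin C.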
Potency means the concentration at half of the fitted maximal effect.

SMILES	Potency	cell number change [%]	lipid storage change, negative = inhibition
CC(OC(=O)CCCc1nc2ccccc2s1)C(N)=O (stereo not given)	23.1 µM (active)	18.5	
CCc1nc(NC(=O)c2sc(C)nc2C)sc1C(=O)OC	inactive	-8.97	
C=CCNC(=O)c1onc(CSc2nc3ccccc3[nH]2)c1C(=O)NCC=C	inactive	-6.29	
CCCN(CCC)CCCNC(=O)c1cn(CC)c2ccc(S(=O)(=O)N3CCOCC3)cc2c1=O	inactive	5.34	
COc1ccc(NC(=O)c2cc(S(=O)(=O)N3CCCCC3)ccc2OC)cc1	inactive	-15.6	
CC(=O)Nc1nc2cc([N+](=O)[O-])ccc2s1	inactive	-7.82	
CC(=O)N(Cc1ccco1)C1(C(=O)NC2CCCC2)CCCCC1	14.6 µM (active)	3.24	
CCOC(=O)C1=C(C)NC2=C(C(=O)c3ccccc32)C1c1ccc([N+](=O)[O-])o1 (stereo not given)	inactive	12.6	
N#C/C(=C\c1cccs1)C(=O)NCc1ccccc1	inactive	-1.86	
COc1ccc(/C=N/N=C2/NC(=O)C(c3ccccc3)(c3ccccc3)S2)cc1	16.4 µM (active)	1.45	
CC(C)(C)NC(=O)C1CC(=O)N(CCc2ccc(F)cc2)C1 (stereo not given)	inactive	23	
CCC(=O)N1CCN(c2ccc(Cl)cc2NC(=O)Cc2ccccc2)CC1	inactive	12.9	
O=C(CN1CCN(S(=O)(=O)c2ccccc2)CC1)Nc1ccc(Cl)c(Cl)c1	inactive	16.9	
Brc1ccc(-n2cccc2/C=N/n2cnnc2)cc1	inactive		
Cc1ccc(NC(=O)CSCC(=O)N2CCN(Cc3ccc4c(c3)OCO4)CC2)cc1	inactive	21.6	
CN(CC(=O)Nc1ccccc1Cl)C(=O)Cn1nnc(-c2ccc(F)cc2)n1	inactive		
CCN(CC)CCCNC(=S)N(Cc1cccnc1)Cc1cc2cc(C)ccc2[nH]c1=O	inactive	5.5	
OCCCNc1ncnc2oc(-c3ccccc3)c(-c3ccccc3)c12	inactive	13.3	
O=C(c1ccccc1)N1CCN(c2ccccc2F)CC1	inactive		
CCCCn1c(-c2ccc(C(C)(C)C)cc2)nc2cc3[nH]c(=O)c(C(C)C)nc3cc21	inactive	-12.9	

SMILES	Potency	cell number change [%]	lipid storage change, negative = inhibition
CC1CC(=O)Nc2ccccc2N1C(=O)CSc1ncnc2sccc12 (stereo not given)	inactive	0.129	
COc1ccc(NC(=O)C2CCCN2S(=O)(=O)c2ccc(F)cc2)cc1 (stereo not given)		-1.12	-17.7% [at 9.22 µM] (inactive)
COc1ccc(CNc2nnnn2C)c(OC)c1	0.651 µM (active)	-2.1	
CN1C/C(=C/c2ccncc2)C(=O)/C(=C/c2ccncc2)C1	inactive	15.3	
O=C(NCC(=O)N(CCN1CCOCC1)C(C(=O)NC1CCCC1)c1ccccc1)c1cccs1 (stereo not given)	inactive	-0.374	
COc1ccc(C2CC(c3cccs3)=NN2C(=O)CSc2nc3ccccc3o2)cc1 (stereo not given)	9.2 µM (active)	-8.56	
O=C(O)CN1C(=O)NC2(CCCc3ccccc32)C1=O (stereo not given)	inactive	8.55	
CCN1CCN(Cc2ccc(NC(=O)c3ccc(C)c(NC(=O)c4cccc5[nH]ccc45)c3)cc2C(F)(F)F)CC1	inactive	-3.74	
O=C1/C(=C\c2cccnc2)CN(Cc2ccccc2)C/C1=C\c1cccnc1	2.31 µM (active)	-26.3	
CC(C)Nc1ccc(C(CC(N)=O)NC(=O)Cc2cccc3ccccc23)cc1[N+](=O)[O-] (stereo not given)	inactive	1.26	
CC1=NN(Cc2cc(C(C)(C)C)c(O)c(C(C)(C)C)c2)C(=O)C1	16.4 µM (active)	-27.5	
O=C(CSc1ncnc2ccccc12)Nc1cccc(S(=O)(=O)N2CCOCC2)c1	inactive		
COc1ccc(-c2cc(C(=O)N3CCCCCC3)c3ccccc3n2)c(OC)c1	inactive		
CC(=O)Nc1cccc(C(=O)NC(C)c2ccc(S(N)(=O)=O)cc2)c1 (stereo not given)	1.64 µM (active)	21.3	
Cc1ccc(C)c(NC(=O)CN(C)C(=O)c2sccc2C)c1	4.61 µM (active)		
Cc1ccc(CCN=c2c([N+](=O)[O-])nn(-c3ccccc3)n2O)cc1	inactive		
Cc1cc(C)n2c(SCCO)nnc2n1	inactive	8.77	
Cc1cc(/C=C2\SC(=O)N(CC(=O)Nc3ccccc3F)C2=O)c(C)n1C	inactive	1.47	
C=CCn1c(SCC(N)=O)nc2sc3c(c2c1=O)CCC3	inactive	-3.38	
Cc1ccnc(NC(=O)CCC(=O)N(CC(=O)NC(C)(C)C)c2ccc3c(c2)OCCO3)c1	inactive	5.82	

SMILES	Potency	cell number change [%]	lipid storage change, negative = inhibition
COc1ccc(CNC(=O)CN(Cc2ccc(Cl)cc2)S(C)(=O)=O)cc1	inactive	15.2	
Cc1ccc(NC(=O)N2CCN(C(=O)c3ccco3)CC2)cc1Cl	inactive	-6.19	
CCOC(=O)c1cc(=O)c2c([N+](=O)[O-])ccc(OC)c2o1	inactive	-14.1	
O=C(O)c1ccc(N/N=C2/CCCc3ccccc32)cc1	inactive	24.2	
Cc1ccc(C(C)C)c(OCCCN2CCc3ccccc3C2)c1	14.6 µM (active)	-26.9	
O=c1c2ccccc2nc(SCc2nc3ccccc3s2)n1CCCO	inactive	-14.5	
COc1ccccc1NC(=S)NCc1ccc(S(N)(=O)=O)cc1	inactive	6.14	
COc1ccccc1NS(=O)(=O)c1cccc(C(=O)NCC2(N(C)C)CCCCC2)c1	inactive	16.3	
COCCOC(=O)c1c(NC(=O)CNc2ccc(C)c(F)c2)sc(C(N)=O)c1C	inactive	3.82	
CC(C)C(=O)N1CCN(c2ccccc2NC(=O)c2ccc([N+](=O)[O-])o2)CC1	inactive	-10.5	
COc1ccc(C(C)=O)cc1COC(=O)c1cc2ccccc2cc1O	20.6 µM (active)	-9.52	
Cc1cc(Oc2ccccc2)nc(NCc2ccccc2)n1	inactive	-8.62	
COc1ccc(NC(=O)CN(C)C(=O)c2cn(-c3ccccc3)nc2-c2ccc(F)cc2)cc1	inactive	-10.6	
Cc1nn(C)c(C)c1/C=N/NC(=O)CCn1nc(C)c([N+](=O)[O-])c1C	inactive	-10.6	
Cc1nc(-c2ccccc2)sc1-c1nc(-c2ccncc2)ncc1S(=O)(=O)c1ccccc1	inactive	12.5	
Cc1cccc(C)c1NS(=O)(=O)c1ccc(-c2ccc(=O)[nH]n2)o1	16.4 µM (active)	-21.6	
COc1ccc(CNC(=O)CN2c3ccccc3S(=O)(=O)c3ccccc32)cc1	inactive		
Cc1c(C(=O)OC(C)C)nnn1-c1nonc1N	inactive	7.24	
COc1ccc(CC(NC(C)=O)C(=O)NC2CCN(c3nnnn3-c3ccccc3)CC2)cc1OC (stereo not given)	inactive	-4.36	

Source: PubChem BioAssay AID2685 (National Center for Advancing Translational Sciences (NCATS), 2010)
